Source: PubChem
Rv3671c inh: inhibitors of M. tuberculosis serine protease Rv3671c; P9WHR9; inhibition, % at 5.96 µM; actives 0.048% (n = 320,000); AID 2606; in the data active = inhibition above about 38%;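 also: extracellular domain of Rv3671c used as enzyme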
Yp Topo-I inh: Y. pestis Topo-I inhibition via cleavage products. AID 504884. activity, % at 10 µM. Y. pestis Topo-I cleavage product accumulation, plate reader. actives 0.064% (n = 360,000); in the data active = activity above about 50%, passing the limit was not always enough; inconclusive = no clear call, values can overlap the other calls
FadD28 binding: inhibitors of Mycobacterium tuberculosis FadD28 bisubstrate binding | inhibition, % at 12.5 µM | FadD28 bisubstrate probe binding, fluorescence polarization | actives 0.22% (n = 360,000); in the data active = inhibition above about 8.5%, passing the limit was not always enough; inconclusive = no clear call, values can overlap the other calls
Mtb betalactam: beta-lactam sensitization of Mtb H37Rv; M. tuberculosis H37Rv growth with meropenem, percent inhibition; inhibition, % at 25 µM; actives 0.27% (n = 330,000); call rule not given here;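 also: growth measured after seven days incubation then overnight dye step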
UGM FP inh: inhibitors of M. tuberculosis UDP-galactopyranose mutase; P9WIQ1; purified UGM, fluorescence polarization probe displacement; inhibition, % at 10 µM; actives 0.06% (n = 320,000); in the data active = inhibition above about 10%, passing the limit was not always enough; inconclusive = no clear call, values can overlap the other calls
Target sequence (P9WIQ1 whole entry, looked up): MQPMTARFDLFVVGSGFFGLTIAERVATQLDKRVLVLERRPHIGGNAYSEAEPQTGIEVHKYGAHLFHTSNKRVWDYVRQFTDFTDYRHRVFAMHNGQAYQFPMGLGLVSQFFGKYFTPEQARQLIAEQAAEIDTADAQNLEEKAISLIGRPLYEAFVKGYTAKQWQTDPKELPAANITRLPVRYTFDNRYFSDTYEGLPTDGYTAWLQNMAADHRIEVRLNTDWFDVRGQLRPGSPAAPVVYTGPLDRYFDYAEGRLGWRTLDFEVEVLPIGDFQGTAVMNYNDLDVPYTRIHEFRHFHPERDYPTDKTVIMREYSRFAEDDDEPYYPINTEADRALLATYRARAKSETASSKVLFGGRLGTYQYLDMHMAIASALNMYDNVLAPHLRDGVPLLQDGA
PfHsp40 yeast: rescue of PfHsp40-mediated yeast toxicity; S. cerevisiae expressing PfHsp40, growth rescue, ATP luminescence; growth rescue, % at 12.5 µM; actives 0.68% (n = 340,000); in the data active = growth rescue above about 28%, passing the limit was not always enough; inconclusive = no clear call, values can overlap the other calls;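 also: yeast W303a lacking pdr1 and pdr3 grown in galactose medium; growth measured after three days at 30 °C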
Large screens that a line does not name were inactive. Hits are enriched below; roughly 0.98% of the tested compounds scored in any of these assays.

Cc1ccc(/C=C/C(=O)c2ccccc(=O)c2O)c(C)c1	PfHsp40 yeast 183
O=C1c2ccccc2C(=O)N1CCC#C/C=C1\c2ccccc2C(=O)N1c1ccccc1	none (no result: Rv3671c inh, Mtb betalactam, UGM FP inh, PfHsp40 yeast)
CC1=NN(c2ccc([N+](=O)[O-])cc2)C(=O)C1	FadD28 binding 13.8 (no result: Rv3671c inh, Mtb betalactam, UGM FP inh)
COc1cccc(NC(=S)NC(Cc2ccccc2)c2ccccc2)c1 (configuration not stated)	none (no result: Rv3671c inh, Mtb betalactam, UGM FP inh, PfHsp40 yeast)
O=C(/C=C/c1ccccc1Cl)c1ccccc(=O)c1O	PfHsp40 yeast 64
CCOC(=O)C1=CCN(S(=O)(=O)c2ccc(C)cc2)C1c1ccc(C(C)C)cc1 (configuration not stated)	none (no result: Rv3671c inh, Yp Topo-I inh, Mtb betalactam, UGM FP inh, PfHsp40 yeast)
CCOc1ccc(CC(=O)Nc2nccs2)cc1OCC	PfHsp40 yeast 38
CCOC(=O)CSc1nc2ccccc2c(=O)n1CC1CCCC1	Yp Topo-I inh 58.3
Cc1ccc(-n2nc(C)cc2Nc2ncc(Cl)cc2Cl)cc1	PfHsp40 yeast 93
COc1ccc(C(=O)N2CCC2(C)C(=O)NC(C)C)cc1OC (configuration not stated)	none (no result: Rv3671c inh, Mtb betalactam, UGM FP inh, PfHsp40 yeast)
Oc1ccc(/C=N/n2c(C3CCCCC3)n[nH]c2=S)c(O)c1	FadD28 binding inconclusive
COC1C(OC(=O)c2ccc(C)[nH]2)C(O)C(Oc2ccc3c(O)c(NC(=O)c4ccc(O)c(CC=C(C)C)c4)c(=O)oc3c2Cl)OC1(C)C (configuration not stated)	FadD28 binding 19.8
CCNC(=S)N/N=C(\C)c1ccc2ccccc2c1	none (no result: Yp Topo-I inh, FadD28 binding, PfHsp40 yeast)
COc1ccccc1N1CCN(Cc2ccc(C(=O)O)cc2)CC1	none
Cc1ccccc1SCc1noc(C(=O)NCC2CCCO2)c1C(=O)O (configuration not stated)	none
C[C@H](CO)N1C[C@H](C)[C@@H](CN(C)Cc2ccc3c(c2)OCO3)Oc2cc(Br)ccc2S1(=O)=O	none (no result: Rv3671c inh, Mtb betalactam, UGM FP inh, PfHsp40 yeast)
CN1C(=O)CON=C1c1cccc2ccccc12	none (no result: Rv3671c inh, Mtb betalactam, UGM FP inh, PfHsp40 yeast)
CN(C)Cc1ccccc1CNC(=O)c1ccc(Cl)c(S(=O)(=O)NC2CC2)c1	none (no result: Rv3671c inh, Mtb betalactam, UGM FP inh, PfHsp40 yeast)
O=C(NC(=S)Nn1cnnc1)c1ccc(F)cc1Cl	none
N#CC1=C(N)Oc2cc(N)ccc2C1c1ccsc1 (configuration not stated)	none
CCC(=O)N1CCCC1(C)C(=O)Nc1cc(OC)ccc1OC (configuration not stated)	none (no result: Rv3671c inh, Mtb betalactam, UGM FP inh, PfHsp40 yeast)
CCOCCCNC(=O)C1(O)c2cc(Br)ccc2NC(=O)N1c1ccc(OCC)cc1 (configuration not stated)	PfHsp40 yeast 51
CCCCOc1cccc(-c2cc(C(=O)NNC(=S)NCC)c3ccccc3n2)c1	PfHsp40 yeast 47.2
S=C(NCc1ccc(Cl)cc1)Nc1ccc(Cl)cc1Cl	none
[O-][n+]1cccc2c(Br)cc(Br)c(O)c21	PfHsp40 yeast 310.1
COc1ccccc1C(=O)NC(CCSC)C(=O)NNC(=O)c1ccccc1O (configuration not stated)	PfHsp40 yeast 97.8
COc1ccc(NC(=O)C2(C)CCCN(C(C)C)C2)cc1OC (configuration not stated)	none (no result: Rv3671c inh, Mtb betalactam, UGM FP inh, PfHsp40 yeast)
O=C(C1=NN(c2ccccc2)C2C(=O)N(c3cccc(Cl)c3)C(=O)C12)c1ccccc1 (configuration not stated)	UGM FP inh inconclusive
CC(Cc1ccc(O)cc1)NCC(O)c1ccc(O)c(O)c1 (configuration not stated)	FadD28 binding 8.2 (no result: Rv3671c inh, Mtb betalactam, UGM FP inh, PfHsp40 yeast)
O=Cc1cc(N=Nc2ccccc2Cl)ccc1O	PfHsp40 yeast 211
O=C(/C=C/c1ccccc1Cl)c1ccc(O)cc1	PfHsp40 yeast inconclusive
COCCNC(=O)C1(C)CCN(C(=O)c2cccnc2Oc2ccccc2)C1 (configuration not stated)	none (no result: Rv3671c inh, Mtb betalactam, UGM FP inh, PfHsp40 yeast)
NC(=O)Cc1ccc(OCc2nn[nH]n2)cc1	none (no result: Rv3671c inh, Mtb betalactam, UGM FP inh, PfHsp40 yeast)
C[C@H]1CN(CCc2ccccc2)C(=O)[C@@H]1CC(=O)Nc1ccccc1	none (no result: Rv3671c inh, Mtb betalactam, UGM FP inh, PfHsp40 yeast)
O=S1(=O)[C@H]2C[C@@H]3C=C[C@@]2(CN1Cc1cccc(F)c1)O3	PfHsp40 yeast 66
COc1ccccc1Oc1c(C)oc2cc(OC(=O)N(C)C)ccc2c1=O	PfHsp40 yeast 92.8 (no result: FadD28 binding)
Nc1c(S(=O)(=O)O)cc(NC(=O)c2ccccc2)c2c1C(=O)c1ccccc1C2=O	FadD28 binding 26
O=C(O)C(c1ccccc1)N1C(=O)/C(=C\c2ccc(-c3ccc(Br)cc3)o2)SC1=S (configuration not stated)	FadD28 binding 27.5 (no result: Rv3671c inh, Mtb betalactam, UGM FP inh)
